# Where “and” joins values, the source holds several entries; their conditions need not be identical. Identical values can stand only once. Records with an inconclusive call do not appear. Where a call stands in place of a potency, no number is given. Calls of active or inactive are those of the source. Unless noted, calls follow the shape of the dose curve; as a rule, active = well fitted curve in the direction sought with a large enough effect; inconclusive = small, poorly fitted or top-dose-only effect, or another doubt; inactive = no such curve, though single readings can be large; an effect the other way counts as inactive or inconclusive.
# Experiments:
# [1] = NCATS anti-infectives library activity on HEK293 viability as a counter-qHTS vs the C. elegans viability qHTS (AID 1745854);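 also: HEK293 cells exposed to compounds for 24 hr before the viability read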
# In short: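 Compound titrations (final up to 41.7 uM) were incubated with HEK293 cells for 24 hr at 37C under 5% CO2. Viable cells were quantified with CellTiter-Glo after 10 min at ambient temperature.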
# [2] = molecular target: Glutathione peroxidase 1 (Homo sapiens) (UniProt P07203); assay: Primary qHTS Assay for Inhibitors of Recombinant Selenoprotein Glutathione Peroxidase 1 (GPX1) (AID 1845191); also: nearly all actives have a fitted effect of over 65% in size; also: potency is read from the fitted curve at half-maximal effect
# Chain of Glutathione peroxidase 1 (Homo sapiens) (P07203 whole entry, looked up): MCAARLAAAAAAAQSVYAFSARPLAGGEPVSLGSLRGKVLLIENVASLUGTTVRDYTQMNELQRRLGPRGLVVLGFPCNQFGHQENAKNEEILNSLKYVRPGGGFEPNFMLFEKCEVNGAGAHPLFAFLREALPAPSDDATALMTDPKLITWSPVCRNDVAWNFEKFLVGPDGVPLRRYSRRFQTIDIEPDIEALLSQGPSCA
# In short: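 NADPH consumption tracked by fluorescence at 340/450 nm between t=0 and t=15 min, room temperature. Final mix: 10 nM GPX1, 100 nM glutathione reductase, 1 mM GSH, 0.5 mM NADPH, 0.5 mM cumene hydroperoxide, 0.01% BSA; 30 min compound–enzyme preincubation.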
# [3] = molecular target: Phospholipid hydroperoxide glutathione peroxidase GPX4 (Homo sapiens) (UniProt P36969); assay: Primary qHTS Assay for Inhibitors of Recombinant Selenoprotein Glutathione Peroxidase 4 (GPX4) (AID 1845192); also: nearly all actives have a fitted effect of over 65% in size
# Chain of Phospholipid hydroperoxide glutathione peroxidase GPX4 (Homo sapiens) (P36969 whole entry, looked up): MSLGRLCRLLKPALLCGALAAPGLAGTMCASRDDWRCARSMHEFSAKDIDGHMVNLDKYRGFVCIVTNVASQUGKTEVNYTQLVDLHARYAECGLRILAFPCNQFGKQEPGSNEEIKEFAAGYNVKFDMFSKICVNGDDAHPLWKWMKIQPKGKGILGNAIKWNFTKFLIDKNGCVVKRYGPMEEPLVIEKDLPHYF
# In short: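 NADPH consumption followed by fluorescence at 340/450 nm, t=0 and after 15 min at room temperature. Reaction started with cumene hydroperoxide (0.5 mM final) after 30 min compound–GPX4 preincubation; final 200 nM GPX4, 100 nM GR, 1 mM GSH, 0.5 mM NADPH.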
# [4] = molecular target: Catechol O-methyltransferase (Homo sapiens) (UniProt P21964); assay: Confirmatory Screen for Target Class Profiling of Small Molecule Inhibitors of Methyltransferases (AID 1745852; calls by dose curve); conditions: MTase-Glo luminescence, SAH detection, recombinant enzyme; measured here: COMT max response; stronger effect = lower value
# Chain of Catechol O-methyltransferase (Homo sapiens) (P21964 whole entry, looked up): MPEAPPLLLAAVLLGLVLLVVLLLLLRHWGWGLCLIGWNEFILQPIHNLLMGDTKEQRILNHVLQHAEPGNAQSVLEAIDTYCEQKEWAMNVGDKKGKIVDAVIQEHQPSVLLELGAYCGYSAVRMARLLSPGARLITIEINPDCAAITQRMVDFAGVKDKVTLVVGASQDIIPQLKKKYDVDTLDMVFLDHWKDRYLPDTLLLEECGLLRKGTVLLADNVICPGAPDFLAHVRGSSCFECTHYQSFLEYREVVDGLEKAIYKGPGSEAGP
# [5] = molecular target: Guanidinoacetate N-methyltransferase (Homo sapiens) (UniProt Q14353); assay: as above; conditions: MTase-Glo luminescence, SAH detection, recombinant enzyme
# [6] = molecular target: Nicotinamide N-methyltransferase (Homo sapiens) (UniProt P40261); assay: as above; conditions: MTase-Glo luminescence, SAH detection, recombinant enzyme; measured here: NNMT max response; stronger effect = lower value
# Chain of Nicotinamide N-methyltransferase (Homo sapiens) (P40261 whole entry, looked up): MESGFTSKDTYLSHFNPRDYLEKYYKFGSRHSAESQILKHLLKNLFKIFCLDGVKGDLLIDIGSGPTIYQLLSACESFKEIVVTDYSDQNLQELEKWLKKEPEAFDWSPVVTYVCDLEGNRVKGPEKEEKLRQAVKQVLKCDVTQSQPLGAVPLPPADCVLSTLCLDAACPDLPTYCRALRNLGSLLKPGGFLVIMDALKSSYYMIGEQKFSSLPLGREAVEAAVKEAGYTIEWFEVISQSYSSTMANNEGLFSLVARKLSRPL
# [7] = molecular target: Phenylethanolamine N-methyltransferase (Homo sapiens) (UniProt P11086); assay: as above; conditions: MTase-Glo luminescence, SAH detection, recombinant enzyme; measured here: PNMT max response; stronger effect = lower value
# Chain of Phenylethanolamine N-methyltransferase (Homo sapiens) (P11086 whole entry, looked up): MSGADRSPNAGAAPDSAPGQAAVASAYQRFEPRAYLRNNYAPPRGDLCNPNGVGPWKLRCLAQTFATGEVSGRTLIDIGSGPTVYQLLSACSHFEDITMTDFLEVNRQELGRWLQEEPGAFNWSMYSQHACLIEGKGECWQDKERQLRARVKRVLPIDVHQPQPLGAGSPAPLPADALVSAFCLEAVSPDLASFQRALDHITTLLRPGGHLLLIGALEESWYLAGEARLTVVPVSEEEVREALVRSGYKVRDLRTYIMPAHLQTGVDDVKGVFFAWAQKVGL
# [8] = molecular target: Luciferin 4-monooxygenase (Photinus pyralis) (UniProt P08659); assay: Primary firefly luciferase (FLuc) qHTS assay for identification of artifact compounds. (AID 1845220); conditions: outcome: dose series up to 54.1 µM unless noted; also: nearly all actives have a fitted effect of over 60% in size
# In short: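 FLuc 10 nM; luciferin 10 uM; ATP 10 uM; Tris-acetate pH 7.6, Mg-acetate 10 mM; 15 min RT preincubation; 5 min reaction; luminescence.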
# [9] = Primary fluorescence-based thiol-reactive (MSTI) qHTS assay for identification of artifact compounds. (AID 1845221);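 also: thiol-reactive compounds lower the probe fluorescence signal; nearly all actives have a fitted effect of over 65% in size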
# In short: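 qHTS titration of compound; 4 uM MSTI, PBS pH 7.4, 2% DMSO; 1 h RT, dark; fluorescence 525/598 nm; normalized to Acetyl-MSTI and MSTI; 4-parameter Hill fit.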
# [10] = tested on: Nanoluciferase (engineered Oplophorus gracilirostris luciferase); assay: Primary Nanoluciferase (NLuc) qHTS assay for identification of artifact compounds. (AID 1845222);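 also: NLuc secreted into diluted conditioned medium of S16 cells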
# In short: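 NLuc from S16 cell medium (1:55) plus test compounds, 15 min, room temperature. Luminescence after Nano-Glo (1:100) addition, 5 min.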
# [11] = Primary redox qHTS assay for identification of artifact compounds. (AID 1845223)
# In short: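 Redox-cycling detection via DTT (250 uM final) oxidation coupled to Amplex Red (25 uM)/HRP (250 mU/mL) in HBSS. 15 min preincubation plus 30 min after DTT, room temperature. Ex/Em 525/598 nm; 4-parameter Hill fit against DMSO and 10 uM DA3003.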
# [12] = Viability counterscreen for antagonist of constitutive androstane receptor (CAR) against the NCATS DSHEA and TCM libraries (AID 1794837);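 also: compound exposure lasted 24 h before viability reading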
# In short: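 HepG2-CYP2B6-hCAR cells (2,500/well) were allowed to attach for 5 h, then exposed to compounds with 48 uM CITCO for 24 h at 37C. Viability was read by CellTiter-Fluor fluorescence after 1 h.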
# [13] = Viability counterscreen for agonist of constitutive androstane receptor (CAR) against the NCATS DSHEA and TCM libraries (AID 1794838)
# In short: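 HepG2-CYP2B6-hCAR cells (2,500/well) attached 5 h, then got compounds plus 0.75 uM PK11195 final. After 24 h at 37C, viability read by CellTiter-Fluor fluorescence (Ex/Em 405/540 nm).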
# [14] = molecular target: Nuclear receptor subfamily 1 group I member 3 (Homo sapiens) (UniProt Q14994); assay: Primary qHTS for agonist of constitutive androstane receptor (CAR) against the NCATS DSHEA and TCM libraries (AID 1794839);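 also: HepG2 cells expressing human CAR with a CYP2B6 reporter plus PK11195 antagonist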
# Chain of Nuclear receptor subfamily 1 group I member 3 (Homo sapiens) (Q14994 whole entry, looked up): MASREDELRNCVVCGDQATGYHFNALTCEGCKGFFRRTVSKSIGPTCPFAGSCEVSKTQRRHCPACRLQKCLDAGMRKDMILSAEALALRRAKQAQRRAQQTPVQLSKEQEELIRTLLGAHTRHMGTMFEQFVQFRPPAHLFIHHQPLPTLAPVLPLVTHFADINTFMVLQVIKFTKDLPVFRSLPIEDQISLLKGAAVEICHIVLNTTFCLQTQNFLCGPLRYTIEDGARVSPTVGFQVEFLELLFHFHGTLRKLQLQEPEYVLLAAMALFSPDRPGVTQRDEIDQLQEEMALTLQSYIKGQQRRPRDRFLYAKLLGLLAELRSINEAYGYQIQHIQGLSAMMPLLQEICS
# In short: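 HepG2-CYP2B6-hCAR cells (2,500/well) were attached for 5 h, then treated for 24 h at 37 °C with compounds plus 0.75 µM PK11195. Luciferase luminescence (ONE-Glo) was read, with CellTiter-Fluor viability (Ex/Em 405/540 nm).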
# [15] = HepG2 viability counterscreen (readout 2: ATP content) against the NCATS DSHEA and TCM libraries (AID 1794840);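 also: HepG2 cells exposed to substances for about 24 h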
# In short: (§1)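 HepG2 cells (1,000 cells/well) attached ~4 h, then treated ~24 h at 37C with substances. Protease activity read by GF-AFC (25 uM final, 30 min, Ex/Em 380/510 nm); ATP content then by CellTiter-Glo luminescence.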
# [16] = HepG2 viability counterscreen (readout 1: protease activity) against the NCATS DSHEA and TCM libraries (AID 1794841);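 also: cells exposed to compounds for about 24 h before the protease read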
# In short: as §1
# [17] = molecular target: Cytochrome P450 3A4 (Homo sapiens) (UniProt P08684); assay: qHTS for inhibitors of CYP3A4 against the NCATS DSHEA and TCM libraries (AID 1919971);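 also: inhibition lowers luminescence from luciferin made by CYP3A4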
# Chain of Cytochrome P450 3A4 (Homo sapiens) (P08684 whole entry, looked up, canonical isoform): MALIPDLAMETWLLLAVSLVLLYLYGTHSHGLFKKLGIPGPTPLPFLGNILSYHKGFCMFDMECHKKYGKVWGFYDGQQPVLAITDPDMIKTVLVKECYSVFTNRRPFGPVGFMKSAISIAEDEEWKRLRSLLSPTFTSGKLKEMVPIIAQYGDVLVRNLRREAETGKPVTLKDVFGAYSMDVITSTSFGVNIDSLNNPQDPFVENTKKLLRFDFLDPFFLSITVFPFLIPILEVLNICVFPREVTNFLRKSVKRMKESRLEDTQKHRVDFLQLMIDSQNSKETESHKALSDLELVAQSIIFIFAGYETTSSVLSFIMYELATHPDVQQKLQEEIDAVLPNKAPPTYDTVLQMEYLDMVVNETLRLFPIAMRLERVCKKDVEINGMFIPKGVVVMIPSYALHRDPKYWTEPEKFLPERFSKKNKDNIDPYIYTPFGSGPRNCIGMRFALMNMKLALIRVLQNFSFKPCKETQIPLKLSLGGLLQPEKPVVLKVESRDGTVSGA
# In short: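 Isoform-specific enzyme and substrate levels; enzyme-free wells as background. Reaction: 1x NADPH regenerating system, 30-45 min, room temperature, shielded from light; luminescent detection reagent added, 30 min.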
# [18] = molecular target: Cytochrome P450 2D6 (Homo sapiens) (UniProt P10635); assay: qHTS for inhibitors of CYP2D6 against the NCATS DSHEA and TCM libraries (AID 1919972)
# Chain of Cytochrome P450 2D6 (Homo sapiens) (P10635 whole entry, looked up): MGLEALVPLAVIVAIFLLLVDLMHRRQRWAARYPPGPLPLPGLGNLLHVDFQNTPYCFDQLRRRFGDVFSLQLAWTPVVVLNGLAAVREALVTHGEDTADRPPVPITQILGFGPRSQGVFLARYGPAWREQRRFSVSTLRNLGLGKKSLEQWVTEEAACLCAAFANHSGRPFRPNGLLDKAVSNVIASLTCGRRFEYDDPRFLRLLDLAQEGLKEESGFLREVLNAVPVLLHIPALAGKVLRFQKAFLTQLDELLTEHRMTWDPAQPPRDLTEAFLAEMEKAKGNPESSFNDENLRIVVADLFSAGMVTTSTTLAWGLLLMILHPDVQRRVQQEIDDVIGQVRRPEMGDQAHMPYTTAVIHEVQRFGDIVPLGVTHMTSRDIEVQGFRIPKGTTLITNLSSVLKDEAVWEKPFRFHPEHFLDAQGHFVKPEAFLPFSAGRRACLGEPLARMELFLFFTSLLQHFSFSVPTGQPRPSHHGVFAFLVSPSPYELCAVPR
# In short: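 qHTS, concentration–response format with most substances from 19.5 nM. CYP2D6 + pro-luciferin substrate, 15 min with compound, then 1x NADPH regen, 30–45 min RT dark. Glo detection 30 min, luminescence. Quinidine control.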
# [19] = NCATS anti-infectives library activity on the primary C. elegans qHTS viability assay (AID 1745855; calls by dose curve); conditions: C. elegans worm area imaging, day 7; at 41.8 µM (top of the series)
# In short: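 Titration-based screen in worms: eggs hatched overnight in M9, L1 larvae fed TOP10 capsules in S medium with compound, incubated 21 °C for 7 days; fluorescent objects gated by size and intensity at days 0, 3 and 7.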
# [20] = molecular target: Metallo-beta-lactamase type 2 (Klebsiella pneumoniae) (UniProt C7C422); assay: qHTS to identify inhibitors of the New Delhi Metallo-beta-lactamase (NDM): assay validation screen against the NCATS LOPAC Collection (AID 1794843);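 also: nitrocefin turnover by NDM-1 measured as 485 nm absorbance at plateau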
# Chain of Metallo-beta-lactamase type 2 (Klebsiella pneumoniae) (C7C422 whole entry, looked up): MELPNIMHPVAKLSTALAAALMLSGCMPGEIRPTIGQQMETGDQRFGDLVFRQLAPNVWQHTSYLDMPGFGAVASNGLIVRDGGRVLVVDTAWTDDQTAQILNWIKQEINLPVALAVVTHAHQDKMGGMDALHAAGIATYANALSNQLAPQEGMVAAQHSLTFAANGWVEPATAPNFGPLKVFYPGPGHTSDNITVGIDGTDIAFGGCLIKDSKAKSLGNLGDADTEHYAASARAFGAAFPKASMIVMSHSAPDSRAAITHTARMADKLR
# In short: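 NDM-1 at 2 nM final in 50 mM HEPES pH 7.0, 1 uM ZnSO4, 0.01% Tween20, preincubated with LOPAC compounds pinned in DMSO; 50 uM nitrocefin (stock) added. Hydrolysis read as absorbance at 485 nm in the plateau phase.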
structure (smiles),measurement,setting,value
CC(CN1c2ccccc2Sc2ccccc21)N(C)C (stereo not given),outcome,[1],inactive
same,Potency,[2],inactive
same,Potency,[3],inactive
O=c1cc(CO)occ1O,outcome,[1],inactive
same,Potency,[2],inactive
same,Potency,[3],inactive
Cc1ncc(COP(=O)(O)O)c(C=O)c1O,outcome,[1],inactive
same,Potency,[2],inactive
same,Potency,[3],inactive
O=C1Nc2ccc(Cl)cc2[C@@](C#CC2CC2)(C(F)(F)F)O1,activity,[4],-1.93%
same,"activity change, negative = inhibition",[5]; at 57.3 µM (top of the series),0%
same,activity,[6],-43%
same,activity,[7],-2.33%
same,Potency,[2],inactive
same,Potency,[3],inactive
same,outcome,[8],inactive
same,Potency,[9],inactive
same,outcome,[10],inactive
same,outcome,[11],inactive
CCN(CC)CCCC(C)Nc1c2ccc(Cl)cc2nc2ccc(OC)cc12 (stereo not given),activity,[4],-1.98% and -3.74%
same,"activity change, negative = inhibition",[5]; at 29.8 µM (top of the series),-0.149%
same,"activity change, negative = inhibition",[5]; at 57.3 µM (top of the series),2.96%
same,activity,[6],-11.3% and -15.1%
same,activity,[7],3.56% and -4.16%
same,Potency,[2],inactive
same,Potency,[3],inactive
same,outcome,[8],inactive [at 25.7 µM]
same,Potency,[9],inactive
same,outcome,[10],inactive
same,outcome,[11],inactive
COc1ccc2cc1Oc1ccc(cc1)C[C@H]1c3c(cc4c(c3Oc3cc5c(cc3OC)CCN(C)[C@@H]5C2)OCO4)CCN1C,outcome,[1],inactive
same,Potency,[2],inactive
same,Potency,[3],inactive
same,outcome,[8],inactive
same,Potency,[9],inactive
same,outcome,[10],inactive
same,outcome,[11],inactive
O=C1O[C@H]([C@@H](O)CO)C(O)=C1O,outcome,[12],inactive
same,outcome,[13],inactive
same,outcome,[14],inactive
same,outcome,[15],inactive
same,outcome,[16],inactive
same,Potency,[2],inactive
same,Potency,[3],inactive
same,outcome,[17],inactive
same,outcome,[18],inactive
CC1=C(C/C=C(\C)CCC[C@H](C)CCC[C@H](C)CCCC(C)C)C(=O)c2ccccc2C1=O,outcome,[12],inactive
same,outcome,[13],inactive
same,outcome,[14],inactive
same,outcome,[15],inactive
same,outcome,[16],inactive
same,Potency,[3],inactive
same,outcome,[18],inactive
CCCCc1ncc(/C=C(\Cc2cccs2)C(=O)O)n1Cc1ccc(C(=O)O)cc1,outcome,[1],inactive
same,outcome,[19],inactive
same,Potency,[2],inactive
same,Potency,[3],inactive
same,outcome,[8],inactive
same,Potency,[9],inactive
same,outcome,[10],inactive
same,outcome,[11],inactive
CN(C)CC[C@@H](c1ccc(Cl)cc1)c1ccccn1,activity,[4],-1.71%
same,"activity change, negative = inhibition",[5]; at 57.3 µM (top of the series),2.46%
same,activity,[6],-7.31%
same,activity,[7],-1.72%
same,Potency,[2],inactive
same,Potency,[3],inactive
CCCCN(CCCC)CC(O)c1cc(Cl)cc2c1-c1ccc(Cl)cc1/C2=C/c1ccc(Cl)cc1 (stereo not given),outcome,[20],inactive
same,Potency,[2],inactive
same,Potency,[3],inactive
C[C@@H]1CCN(C(=O)[C@H](CCCN=C(N)N)NS(=O)(=O)c2cccc3c2NC[C@H](C)C3)[C@@H](C(=O)O)C1,Potency,[2],inactive
same,Potency,[3],inactive
NC(=O)NC(=O)Cc1ccccc1,Potency,[2],inactive
same,Potency,[3],inactive
CCC(=O)c1ccc(O)cc1,Potency,[2],inactive
same,Potency,[3],inactive
CO/N=C(\C(=O)N[C@@H]1C(=O)N2C(C(=O)O)=C(CSc3nc(=O)c(O)nn3C)CS[C@H]12)c1csc(N)n1,Potency,[2],9.04 µM (active)
C[C@@H](O)[C@H](N)C(=O)O,Potency,[2],inactive
same,Potency,[3],inactive
N[C@@H](CSCCCO)C(=O)O,Potency,[2],inactive
same,Potency,[3],inactive
CNC(=O)Oc1ccc2c(c1)[C@]1(C)CCN(C)[C@@H]1N2C,outcome,[20],inactive
same,Potency,[2],inactive
same,Potency,[3],inactive
same,outcome,[8],inactive
same,outcome,[10],inactive
Nc1cc(=O)[nH]c(N)n1,Potency,[2],inactive
same,Potency,[3],inactive
N=c1c[n+](N2CCOCC2)[n-]o1,Potency,[2],inactive
same,Potency,[3],inactive
CNCCC(Oc1ccc(C(F)(F)F)cc1)c1ccccc1 (stereo not given),outcome,[20],inactive
same,Potency,[2],inactive
same,Potency,[3],inactive
CC1=C(CC(=O)O)c2cc(F)ccc2/C1=C\c1ccc(S(C)=O)cc1 (stereo not given),outcome,[20],inactive
same,Potency,[2],inactive
same,Potency,[3],inactive
O=c1[nH]c(=O)c2[nH]c(=O)[nH]c2[nH]1,"activity, negative = inhibition",[2],-12.4% [at 9.52 µM] (inactive)
same,"activity change, negative = inhibition",[3],-16.1% [at 9.73 µM] (inactive)
CCn1cc(C(=O)O)c(=O)c2cnc(N3CCNCC3)nc21,Potency,[2],inactive
same,Potency,[3],inactive
CCCn1cnc2c1c(=O)n(CCCCC(C)=O)c(=O)n2C,outcome,[20],inactive
same,Potency,[2],inactive
same,Potency,[3],inactive
CC1=C(/C=C/C(C)=C/C=C/C(C)=C/C(=O)O)C(C)(C)CCC1,outcome,[20],inactive
same,Potency,[2],inactive
same,Potency,[3],inactive
CN1[C@@H]2CC[C@H]1CC(OC(=O)C(O)c1ccccc1)C2 (stereo not given in full),Potency,[2],inactive
same,Potency,[3],inactive
OCC(CO)N[C@H]1C[C@](O)(CO)[C@@H](O)[C@H](O)[C@H]1O,Potency,[2],inactive
same,Potency,[3],inactive

# From PubChem BioAssay (NCATS)
